Hits are enriched below; roughly 0.92% of the tested compounds scored in any of these assays.
TDP1 inh = qHTS Assay for Inhibitors of Tyrosyl-DNA Phosphodiesterase (TDP1); recombinant TDP1, AlphaScreen DNA substrate cleavage; 0.28% of 350,000 active; Potency, µM (series often up to 130 µM), for the others: at the highest dose activity change, negative = inhibition, most hits filed as inhibitors; further: on the % scale 0 is the no-effect control and ±100 the full control effect; nearly all actives have a fitted effect of over 40% in size
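Here, a 5' biotin and 3' phosphotyrosine-FITC DNA oligonucleotide reports Tdp1 activity: intact substrate bridges AlphaScreen beads, while cleavage leaves a 3' phosphate and drops signal. All incubations at room temperature.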
APEX1 inh = qHTS Assay for Inhibitors of the Human Apurinic/apyrimidinic Endonuclease 1 (APE1); recombinant APE1, TAMRA/BHQ-2 abasic DNA cleavage fluorescence; Potency, µM (titrated, usually from 65.8 µM), for the others: at the highest dose activity change, negative = inhibition, usual class: inhibitors; 0.35% of 350,000 active;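 further: plate controls were vehicle for no effect and reference inhibitor for full effect; nearly all actives have a fitted effect of over 55% in size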
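Quantitative HTS: incision of a TAMRA/BHQ-2 double-stranded substrate bearing a tetrahydrofuran abasic site by 0.75 nM APE1 raises fluorescence. Substrate 50 nM final, added after 15 min compound preincubation at room temperature; progress as third-minus-first kinetic read difference.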
FEN1 inh-1 = qHTS Assay for the Inhibitors of Human Flap endonuclease 1 (FEN1). P39748. 0.35% of 390,000 active. Potency, µM (top dose mostly 114 µM), without a hit: at the highest dose activity change, negative = inhibition, actives largely listed as inhibitors. Recombinant FEN1 flap cleavage, fluorescence, 15 min. AID 588795, 2011; further: on the % scale 0 is the no-effect control and ±100 the full control effect; nearly all actives have a fitted effect of over 65% in size
Target sequence (P39748 whole entry, looked up): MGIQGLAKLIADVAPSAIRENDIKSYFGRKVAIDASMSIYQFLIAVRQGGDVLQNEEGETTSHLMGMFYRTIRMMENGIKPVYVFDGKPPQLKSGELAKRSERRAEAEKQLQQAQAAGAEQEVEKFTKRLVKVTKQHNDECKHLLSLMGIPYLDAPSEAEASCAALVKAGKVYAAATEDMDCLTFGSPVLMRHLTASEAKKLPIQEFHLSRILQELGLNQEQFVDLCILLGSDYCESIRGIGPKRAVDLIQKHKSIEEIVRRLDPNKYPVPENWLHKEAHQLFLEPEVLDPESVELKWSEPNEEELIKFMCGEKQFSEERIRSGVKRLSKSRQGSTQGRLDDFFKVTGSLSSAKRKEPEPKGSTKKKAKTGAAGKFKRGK
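Concentration–response screening of FEN1 (10 nM): 15 min compound preincubation at room temperature, reaction started with 50 nM substrate and read at 0 and 15 min. Corrected, normalized data were fitted by a four-parameter Hill equation.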
BLM inh-1 = qHTS Assay for Inhibitors of Bloom's syndrome helicase (BLM); RecQ-like DNA helicase BLM (Homo sapiens), P54132; recombinant BLM DNA unwinding, fluorescence dequenching; Potency, µM (top dose mostly 56.1 µM), inactives show at the highest dose activity change, negative = inhibition, actives largely listed as inhibitors; 0.2% of 350,000 active;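 further: plate controls were vehicle for no effect and no enzyme for full effect; nearly all actives have a fitted effect of over 35% in size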
RECQ1 inh-1 = qHTS Assay for Inhibitors of RecQ-Like Dna Helicase 1 (RECQ1); RECQ1 DNA unwinding, red fluorescence kinetic read; Potency, µM (highest dose often 57.3 µM), inactives show top-dose activity, negative = inhibition, hits mostly inhibitors; 0.54% of 240,000 active; AID 2549, 2010;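 further: plate controls were vehicle for no effect and no enzyme for full effect; nearly all actives have a fitted effect of over 30% in size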
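RECQ1T1 50 nM; forked duplex (20 bp + 30-nt ss tails) 200 nM, ATP 2 mM final; pH 8.0, 2 mM MgCl2, 2.5 ug/ml poly(dI-dC); 15 min compound preincubation; discontinuous kinetic read over 2 h at RT.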
BLM inh-2 = qHTS Confirmation Assay for Inhibitors of Bloom's syndrome helicase (BLM) | shares compounds with BLM inh-1 | BLM DNA unwinding, fluorescence quenching, biochemical | Potency, µM, inactives show max response, negative = inhibition, hits mostly inhibitors | 40% of 220 active | AID 2585, 2010;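 further: strand separation dequenches TAMRA so unwinding raises red fluorescence; series mostly up to about 69 µM; on the % scale 0 is the no-effect control and ±100 the full control effect; nearly all actives have a fitted effect of over 45% in size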
RECQ1 conf = Confirmation qHTS Assay for Inhibitors of RecQ-Like Dna Helicase 1 (RECQ1); shares compounds with RECQ1 inh-1; 28% of 610 active; Potency, µM (series often up to 229 µM), for inactives: at the top dose activity change, negative = inhibition, hits mostly inhibitors; RECQ1 helicase DNA unwinding, fluorescence; further: on the % scale 0 is the no-effect control and ±100 the full control effect; nearly all actives have a fitted effect of over 45% in size
ADP FP counter = Counterscreen for RECQ1 Inhibitors: ADP Fluorescence Polarization Displacement Assay | shares compounds with RECQ1 inh-1 | ADP fluorescence polarization displacement counterscreen | Potency, µM (titrated, usually from 228 µM), inactives show top-dose activity change, negative = inhibition, hits mostly inhibitors | 27% of 530 active | AID 2711, 2010; further: on the % scale 0 is the no-effect control and ±100 the full control effect; nearly all actives have a fitted effect of over 45% in size
RECQ1 inh-2 = Confirmation qHTS Assay for Inhibitors of RecQ-Like Dna Helicase 1 (RECQ1) - Round 2 Cherry Picks. shares compounds with RECQ1 inh-1. recombinant RECQ1 DNA unwinding, red fluorescence. Potency, µM (titrated, usually from 119 µM), for inactives: top-dose activity, negative = inhibition, hits mostly inhibitors. 15% of 1,100 active. AID 504841, 2011; further: on the % scale 0 is the no-effect control and ±100 the full control effect; nearly all actives have a fitted effect of over 50% in size
FEN1 inh-2 = qHTS Assay for the Inhibitors of FEN1: Confirmatory Assay for Cherry-picked Compounds; shares compounds with FEN1 inh-1; FEN1 flap cleavage, TAMRA/BHQ2 fluorogenic DNA substrate; Potency, µM, usual class: inhibitors; 79% of 880 active; AID 720498, 2013; further: nearly all actives have a fitted effect of over 60% in size
* = called active by the depositor; i = inactive; ? = inconclusive; / = no result shown; [ ] = remark or other dose. The call rests on the fitted dose curve; in most records, active means well fitted curve in the direction sought with a large enough effect; inconclusive means small, poorly fitted or top-dose-only effect, or another doubt; inactive means no such curve, though single readings can be large; an effect the other way counts as inactive or inconclusive. Potency means the concentration at half of the fitted maximal effect.

SMILES	TDP1 inh	APEX1 inh	FEN1 inh-1	BLM inh-1	RECQ1 inh-1	BLM inh-2	RECQ1 inh-2	others
O=c1[nH]nc(CNc2ccc(O)cc2)c2ccccc12	2.3%	?	-16.9%	35.5µM*	14.1µM*	-3.0%	-7.8%	RECQ1 conf=14.5%[114 µM];ADP FP counter=39.8µM*
N=c1c(C(=O)NCc2ccc(F)cc2)cc2c(=O)n3ccccc3nc2n1CCCN1CCOCC1	-3.1%	14.6%	14.5%	-7.4%	?	/	3.3%
Oc1ccc([C@@H]2CNCCc3c2cc(O)c(O)c3Cl)cc1	11.9%[56.1 µM]	?	/	?	?	?	/	RECQ1 conf=?;ADP FP counter=7.08µM*
C=C(CC[C@]12OC(C(=O)O)C(O)(C(=O)O)C(C(=O)O)(O1)C(OC(=O)/C=C/[C@@H](C)C[C@@H](C)CC)C2O)[C@@H](OC(C)=O)[C@H](C)Cc1ccccc1 (some centres not stated)	/	/	-1.4%	/	/	/	/
CCOC(=O)/C=C1\CC(C(=O)OCC)Oc2c(OC)cccc21 (configuration not stated)	0.1%[56.1 µM]	-6.0%	-10.3%	2.1%[75.6 µM]	-6.6%[81.1 µM]	5.7%	/
COC(=O)c1ccc(COc2ccc(/C=C(\C#N)c3nc4ccccc4[nH]3)cc2OC)o1	/	-6.3%	-11.0%	14.1µM*	?	?	79.4µM*
COc1cc(Cl)c(C)cc1NC(=O)CSc1ncc(S(=O)(=O)c2ccc(C(C)(C)C)cc2)c(=O)[nH]1	?	/	?	15.8µM*	/	22.9µM*	/	FEN1 inh-2=47.8*
COc1cc(Cl)c(C)cc1NC(=O)CSCC#N	5.1%[56.1 µM]	4.9%	-0.3%	1.3%	i	/	/
CNC(=O)COC(=O)c1cc(-c2ccco2)nc2ccccc12	/	?	50.1µM*	15.8µM*	22.4µM*	?	?	FEN1 inh-2=?
COc1cccc(C2c3c(ncn(-c4cccc(C#N)c4)c3=N)Oc3ccc4ccccc4c32)c1 (configuration not stated)	2.8%	/	/	/	/	/	/
COc1cccc(C2c3c(C)nn(-c4ccc([N+](=O)[O-])cc4)c3N=C3C(=O)Nc4ccccc4N32)c1 (configuration not stated)	2.7%	2.7%	-6.2%	-1.0%	?	/	-11.7%
OC[C@@H](O)C(O)[C@H](O)[C@H](O)CO (some centres not stated)	6.2%	-2.7%	/	0.7%	-13.7%	/	/
O=C(COc1ccc([N+](=O)[O-])cc1)Nc1nnc(-c2cccnc2)s1	-8.6%	?	?	15.8µM*	?	?	?
CCc1ccc(C(=O)c2cn(CC(=O)Nc3cccc(OC)c3)c3ccc(OC)cc3c2=O)cc1	/	28.2%	39.8µM*	20µM*	/	20.4µM*	/	FEN1 inh-2=67.5*

Source: PubChem BioAssay (National Center for Advancing Translational Sciences (NCATS))
